Assay [1] relates to Zika virus NS2B-NS3 protease. Briefly: Primary screen GU AMC qHTS for Zika virus inhibitors (AID 1347154).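 Further: 0% = no-inhibitor control and -100% = no-enzyme control; nearly all actives have a fitted effect of over 70% in size.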 In a few lines: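 Fluorogenic AMC-substrate cleavage by noncovalent NS2B-NS3 protease complex (25 nM, pH 8.0 Tris buffer with Tween 20) followed for 15 minutes at room temperature (~20% conversion). Percent inhibition from ex340/em450 signal change, fitted by 4-parameter Hill equation.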
A general note: In qHTS, concentration-response curves come from the screen itself.

Assay [2] can be described thus: Counterscreen qHTS for small molecule stabilizers of the endoplasmic reticulum resident proteome: GLuc-NoTag assay (AID 1508627). Further: potency means the concentration at half of the fitted maximal effect.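 On activity change, negative = inhibition: 0% = thapsigargin alone and -100% = DMSO vehicle control.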 The gist of the method: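 Counterscreen line: SH-SY5Y-GLuc-NoTag cells, treated with compound 19 hr before a 4 hr, 100 nM thapsigargin calcium depletion. Secreted Gaussia luciferase in the medium was measured by luminescence after coelenterazine was added (0.07x final), with cells unlysed.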
(Counterscreens check selectivity or assay interference.)

Assay [3] in a line: Confirmatory qHTS for small molecule stabilizers of the endoplasmic reticulum resident proteome: Secreted ER Calcium Modulated Protein (SERCaMP) assay (AID 1508628). Further: nearly all actives have a fitted effect of over 40% in size. Further: potency means the concentration at half of the fitted maximal effect. The gist of the method:
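Reporter secretion upon ER calcium depletion (100 nM thapsigargin, 4 h, 37C) is measured as medium luminescence with coelenterazine, after 16 h compound pretreatment of SH-SY5Y-GLuc-SERCaMP cells; primary at three concentrations up to 38.3 uM, follow-up at 11 (up to 76.6 uM).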

A short description of assay [4]: Primary qHTS for inhibitors of nuclear receptor binding SET domain protein 2 (NSD2) in an isogenic RCH-ACV NSD2 p.E1099K mutant (9B) (AID 1645876). Further: potency means the concentration at half of the fitted maximal effect; nearly all actives have a fitted effect of over 70% in size.
Assay [5] concerns the target Catechol O-methyltransferase (Homo sapiens) (UniProt P21964). Briefly: Confirmatory Screen for Target Class Profiling of Small Molecule Inhibitors of Methyltransferases (AID 1745852; calls by dose curve; further: potency means the concentration at half of the fitted maximal effect). As to conditions: MTase-Glo luminescence, SAH detection, recombinant enzyme; measured here: COMT max response; stronger effect = lower value.
Assay [6] deals with Guanidinoacetate N-methyltransferase (Homo sapiens) (UniProt Q14353). The assay is described as above. As to conditions: activity change, negative = inhibition: at 57.3 µM (top of the series) unless noted.
In assay [7] the target is Nicotinamide N-methyltransferase (Homo sapiens) (UniProt P40261). Described as above. As to conditions: MTase-Glo luminescence, SAH detection, recombinant enzyme; measured here: NNMT max response; stronger effect = lower value.
The target in assay [8] is Phenylethanolamine N-methyltransferase (Homo sapiens) (UniProt P11086). The description is as above. As to conditions: MTase-Glo luminescence, SAH detection, recombinant enzyme; measured here: PNMT max response; stronger effect = lower value.
Assay [9] concerns the target Glutathione peroxidase 1 (Homo sapiens) (UniProt P07203). Briefly: Primary qHTS Assay for Inhibitors of Recombinant Selenoprotein Glutathione Peroxidase 1 (GPX1) (AID 1845191). Further: on the % scale 0 is the no-effect control and ±100 the full control effect; nearly all actives have a fitted effect of over 65% in size. In a few lines: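 NADPH consumption tracked by fluorescence at 340/450 nm between t=0 and t=15 min, room temperature. Final mix: 10 nM GPX1, 100 nM glutathione reductase, 1 mM GSH, 0.5 mM NADPH, 0.5 mM cumene hydroperoxide, 0.01% BSA; 30 min compound–enzyme preincubation.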

Assay [10] in a line: Primary qHTS for inhibitors of nuclear receptor binding SET domain protein 2 (NSD2) in an RCH-ACV wild type WT cells (2C) (AID 1645877). Further: on the % scale 0 is the no-effect control and ±100 the full control effect; nearly all actives have a fitted effect of over 70% in size.
The nature of assay [11]: AP1 Signaling Pathway (AID 357; active means well fitted curve in either direction with a large enough effect, not every such curve was filed as active;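 further: ME-180 reporter cells stimulated with EGF at its EC50 level; on the % scale 0 is the no-effect control and ±100 the full control effect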). As to conditions: ME-180 AP-1-bla reporter, EGF-induced, beta-lactamase ratio, 5 h. In a few lines:
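Cells are seeded overnight, exposed to compound titrations and an EC50 level of EGF for 5 hours at 37 °C, then loaded with CCF4 dye for 2.5 hours. Beta-lactamase activity under the AP-1 element is read as a blue/green ratio.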

The target in assay [12] is Cytochrome P450 1A2 (Homo sapiens) (UniProt P05177). In words: p450-cyp1a2 (AID 410; calls by dose curve; further: potency means the concentration at half of the fitted maximal effect). In a few lines:
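Luminescent demethylation readout: Luciferin-ME (100uM, equal to Km) turned over by 20nM CYP1A2 for 60 min at room temperature after NADPH regeneration addition, following 10 min compound preincubation. Normalization used 57 uM furafylline as full inhibition.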

The nature of assay [13]: Stat Signaling Pathway (AID 446; active means well fitted curve in either direction with a large enough effect, not every such curve was filed as active;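 further: ME-180 cervical cancer cells given 40 pM IL-6 alongside compound; SIE-controlled beta-lactamase reporter measured as 460/530 nm FRET emission ratio; on the % scale 0 is the no-effect control and ±100 the full control effect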). As to conditions: ME-180 (cervical carcinoma) SIE beta-lactamase reporter, IL-6 stimulated, 5 h. In a few lines:
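Overnight-plated ME-180 cells bearing a STAT Inducible Element beta-lactamase reporter; 5 h co-exposure to compound and 40 pM IL-6; values normalized to 300 pM IL-6 and 125 nM JAK inhibitor controls.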

Assay [14] deals with Glucocorticoid receptor (Homo sapiens) (UniProt P04150). In words: GR-GFP Redistribution (AID 450;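 active means compounds whose dose series gives a full or clear partial fitted curve of increased nuclear translocation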; further: potency means the concentration at half of the fitted maximal effect). As to conditions: U2OS GR-GFP nuclear translocation, laser cytometry, 2 h.
Assay [15] addresses Mitogen-activated protein kinase 10 (Mus musculus) (UniProt Q61831). In words: JNK3 AlphaScreen Assay (AID 530; active means well fitted curve in either direction with a large enough effect, not every such curve was filed as active;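 further: kinase came from lysate of stimulated human HepG2 cells; signal reports phosphorylation of biotinylated GST-cJun 1-79 at Ser73 with 10 µM ATP; on the % scale 0 is the no-effect control and ±100 the full control effect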). In a few lines: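 qHTS titrations with 15 min compound pre-incubation before adding ATP (10 uM final). Read-out: AlphaScreen of Ser73-phosphorylated biotin-GST-cJun using HepG2 lysate JNK3 activated by IL-1β and TNFα.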
In general terms: Bead proximity is the source of the signal in Alpha formats.

Assay [16] has as its target 3',5'-cyclic-AMP phosphodiesterase 4B (Homo sapiens) (UniProt Q07343). In words: qHTS Assay for Inhibitors of PDE-IV (AID 607; active means well fitted activation curve with a large enough effect in the main read-out, with a control signal flat, not every such curve was filed as active; further: % of control where 0% means no effect). The gist of the method: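 Live HEK293 cells with a modified cyclic nucleotide-gated (CNG) channel report intracellular cAMP via membrane-potential dye fluorescence (ex 535/em 590 nm). Endogenous PDE-IV was targeted. Compounds were tested at up to 22.9 uM final; RO 20-1724 100 uM served as control.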

In assay [17] the target is Guanine nucleotide-binding protein G(i) subunit alpha-1 (Homo sapiens) (UniProt P63096). Briefly: qHTS Assay for Inhibitors of RGS12 GoLoco Motif Activity (Green Fluorophore) (AID 879).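 Further: 0% = labeled peptide with Gαi1 and full inhibition = labeled peptide alone without protein; negative values mean loss of peptide binding seen as reduced polarization.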 In a few lines:
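A drop in FITC polarization marked displacement of the FITC-tagged RGS12 GoLoco peptide (10 nM) from Gαi1 (50 nM). Compounds were incubated 10 min at room temperature in Tris pH 7.5 buffer containing 150 mM NaCl, 0.1 mM GDP and 0.05% NP40; unlabeled peptide titration served as control.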

For assay [18], the target named is Cytochrome P450 3A4 (Homo sapiens) (UniProt P08684). In words: qHTS Assay for Activators of Cytochrome P450 3A4 (AID 885). Further: nearly all actives have a fitted effect of over 65% in size. In a few lines:
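Using 20nM recombinant human CYP3A4 in potassium phosphate (200mM), substrate Luciferin-PPXE at 25uM, luminescent luciferin detection followed a 60-min RT NADPH reaction; data scaled to 57 uM ketoconazole.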

Assay [19] concerns the target Cytochrome P450 2D6 (Homo sapiens) (UniProt P10635). In words: qHTS Assay for Inhibitors and Substrates of Cytochrome P450 2D6 (AID 891). Further: potency means the concentration at half of the fitted maximal effect; nearly all actives have a fitted effect of over 60% in size. In a few lines:
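Luminescent read-out of luciferin formed by 5 nM human CYP2D6 demethylating 30 uM Luciferin-ME EGE (Km level) over 60 min at room temperature after NADPH regeneration addition. Data normalized to full inhibition by 1.43 uM quinidine.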

Assay [20] concerns the target Cytochrome P450 2C19 (Homo sapiens) (UniProt P33261). In words: qHTS Assay for Inhibitors and Substrates of Cytochrome P450 2C19 (AID 899). Further: potency means the concentration at half of the fitted maximal effect; nearly all actives have a fitted effect of over 60% in size. In a few lines: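 5nM enzyme + 10uM Luciferin-H EGE (=KM), 50mM KPO4; cpd pin-transferred, 10 min 37C; NADPH regen, 60 min 37C; stopped w/ luciferin detection reagent, 20 min; luminescence. Normalized to 57uM ketoconazole (AC100).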

The nature of assay [21]: qHTS Assay for Identification of Small Molecule Antagonists for Thrombopoietin (TPO) Signaling Pathway (AID 918). Further: potency means the concentration at half of the fitted maximal effect; nearly all actives have a fitted effect of over 60% in size. As to conditions: TPO-dependent cell signaling reporter, antagonist mode. The gist of the method:
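Inhibition read as reduced luciferase luminescence after 24 h at 37 C in IL-3-deprived Ba/F3 cells carrying human TPO receptor and GPIIb-promoter reporter, stimulated with 26 pM TPO (final, its EC50) alongside compound.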

For assay [22], the target named is Muscarinic acetylcholine receptor M1 (Rattus norvegicus) (UniProt P08482). Briefly: qHTS Assay for Antagonists of Acetylcholine Muscarinic M1 Receptor: Kinetic Measurement of Intracellular Calcium Response (AID 943). Further: potency means the concentration at half of the fitted maximal effect; nearly all actives have a fitted effect of over 75% in size. The gist of the method:
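Antagonism measured as reduction of carbachol-evoked (EC80, 100 nM final) calcium flux in rat M1-CHO cells after 10 min compound exposure. Fluo-4 signal read kinetically; ratio of maximal to basal fluorescence.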

For assay [23] the target is unchanged. Briefly: qHTS Assay for Antagonists of Acetylcholine Muscarinic M1 Receptor: Measurement of IP-One Response (AID 944). Further: potency means the concentration at half of the fitted maximal effect; nearly all actives have a fitted effect of over 75% in size. The gist of the method: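 IP1 accumulation measured via TR-FRET between d2-IP1 and Eu-cryptate anti-IP1 antibody after carbachol (200 nM, EC80) stimulation for 30 min; rat M1-transfected CHO cells received compound 10 min before agonist.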

The target in assay [24] is Pyruvate kinase (Leishmania mexicana) (UniProt Q27686). Briefly: qHTS Validation Assay for Inhibitors of Leishmania Mexicana Pyruvate Kinase (AID 945).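 Further: 0% = DMSO only neutral control wells.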 The gist of the method: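 An endpoint luciferase assay: 0.2 nM LmPYK E451W turns over 0.5 mM PEP with 0.1 mM ADP for 1 h at room temperature, pH 7.2, before PKLight addition. Values are normalized to DMSO-only wells.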

Assay [25] concerns the target Alpha-galactosidase A (Homo sapiens) (UniProt P06280). In words: Counterscreen for Glucocerebrosidase Inhibitors: qHTS Assay for Human alpha-Galactosidase at pH 4.5 (AID 992). Further: 0% is about no effect. The gist of the method:
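Each compound is preincubated briefly with 2 nM enzyme before substrate addition (80 uM); plates then sit 20 min at ambient temperature, are quenched with 1M NaOH/1M glycine, and read fluorometrically.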

The target of assay [26] is alpha-glucosidase (Oryza sativa, rice) (UniProt Q653V4). In words: Counterscreen for Glucocerebrosidase Inhibitors: qHTS Assay for Rice alpha-Glucosidase at pH 5.0 (AID 997).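 Further: 0% = full activity with enzyme and -100% = basal without enzyme.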 In a few lines: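 Endpoint fluorogenic assay at pH 5.0: compounds (0.7 nM to 77 uM) titrated against 4 nM rice enzyme and 400 uM 4-MU-alpha-glucoside for 20 min at room temperature; NaOH/glycine stop, read ex 365/em 440 nm, Hill-fitted AC50.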

Assay [27] can be described thus: qHTS Assay for Lipid Storage Modulators (AID 1519; calls by dose curve; on activity change, negative = inhibition: on the % scale 0 is the no-effect control and ±100 the full control effect). As to conditions: Drosophila S3 cells, BODIPY lipid droplet/cell ratio, laser cytometry, cells loaded with oleic acid. In a few lines:
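Cells seeded at 5,000 per well were treated with compounds over a concentration series and loaded with oleic acid (400 uM, as added). Lipid droplet fluorescence (488 nm excitation, 500-530 nm channel) was read by laser-scanning cytometry and normalized to 20 uM Triacsin C.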

The target in assay [28] is Ubiquitin carboxyl-terminal hydrolase 1 (Homo sapiens) (UniProt O94782). In words: Inhibitors of USP1/UAF1: Pilot qHTS (AID 504865).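 Further: rhodamine fluorescence freed from ubiquitin-rhodamine substrate followed over time; top concentration of the series differs between compounds; on the % scale 0 is the no-effect control and ±100 the full control effect; nearly all actives have a fitted effect of over 35% in size.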 The gist of the method:
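USP1/UAF1 complex (1nM) preincubated with compound 15 min at room temperature, then Ub-Rho substrate (150nM final) added. Fluorescence read kinetically at 480/540 nm, 6 reads every 60 seconds. Buffer: 50mM HEPES pH 7.8, 0.5mM EDTA, 0.1 mg/ml BSA, 1mM TCEP, 0.01% Tween-20.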

In assay [29] the target is DNA dC->dU-editing enzyme APOBEC-3G (Homo sapiens) (UniProt Q9HC16). Briefly: qHTS for inhibitors of Vif-A3G interactions: Validation (AID 588379). Further: 0% is about no effect. The gist of the method: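 Yellow fluorescence (Ex 488, Em 500-530) of Vif-coexpressing HeLa A3G-eYFP cells, scanned by Acumen cytometer, reports blocked A3G degradation. Cells plated at 700/well overnight at 37 deg C before compound addition, then a further overnight compound incubation at 37 deg C.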

Several values for one entry are separate records, joined by “and”; a condition that tells them apart may be missing. Equal entries are not always repeated. Records with an inconclusive call do not appear. More than one record can exist for a structure, and the calls need not agree. Activity calls are given as the source filed them. Unless noted, the call rests on the fitted dose curve; in most records, active means well fitted curve in the direction sought with a large enough effect; inconclusive means small, poorly fitted or top-dose-only effect, or another doubt; inactive means no such curve, though single readings can be large; an effect the other way counts as inactive or inconclusive.

Cytochrome P450 2D6 (Homo sapiens), sequence (P10635 whole entry, looked up): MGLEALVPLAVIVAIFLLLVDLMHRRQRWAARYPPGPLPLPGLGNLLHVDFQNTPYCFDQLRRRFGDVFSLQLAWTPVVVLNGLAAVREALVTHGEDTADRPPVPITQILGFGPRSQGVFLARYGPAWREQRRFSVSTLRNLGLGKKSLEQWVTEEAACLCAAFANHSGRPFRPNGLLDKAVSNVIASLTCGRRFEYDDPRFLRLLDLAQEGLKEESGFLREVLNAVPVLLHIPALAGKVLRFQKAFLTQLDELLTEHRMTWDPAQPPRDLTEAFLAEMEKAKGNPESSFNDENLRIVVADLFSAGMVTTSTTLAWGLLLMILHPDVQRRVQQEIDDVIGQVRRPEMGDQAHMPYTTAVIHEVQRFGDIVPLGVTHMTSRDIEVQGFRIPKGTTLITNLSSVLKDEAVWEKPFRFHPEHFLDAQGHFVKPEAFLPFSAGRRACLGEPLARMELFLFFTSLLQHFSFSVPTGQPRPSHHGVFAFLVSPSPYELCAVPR
Glucocorticoid receptor (Homo sapiens), sequence (P04150 whole entry, looked up): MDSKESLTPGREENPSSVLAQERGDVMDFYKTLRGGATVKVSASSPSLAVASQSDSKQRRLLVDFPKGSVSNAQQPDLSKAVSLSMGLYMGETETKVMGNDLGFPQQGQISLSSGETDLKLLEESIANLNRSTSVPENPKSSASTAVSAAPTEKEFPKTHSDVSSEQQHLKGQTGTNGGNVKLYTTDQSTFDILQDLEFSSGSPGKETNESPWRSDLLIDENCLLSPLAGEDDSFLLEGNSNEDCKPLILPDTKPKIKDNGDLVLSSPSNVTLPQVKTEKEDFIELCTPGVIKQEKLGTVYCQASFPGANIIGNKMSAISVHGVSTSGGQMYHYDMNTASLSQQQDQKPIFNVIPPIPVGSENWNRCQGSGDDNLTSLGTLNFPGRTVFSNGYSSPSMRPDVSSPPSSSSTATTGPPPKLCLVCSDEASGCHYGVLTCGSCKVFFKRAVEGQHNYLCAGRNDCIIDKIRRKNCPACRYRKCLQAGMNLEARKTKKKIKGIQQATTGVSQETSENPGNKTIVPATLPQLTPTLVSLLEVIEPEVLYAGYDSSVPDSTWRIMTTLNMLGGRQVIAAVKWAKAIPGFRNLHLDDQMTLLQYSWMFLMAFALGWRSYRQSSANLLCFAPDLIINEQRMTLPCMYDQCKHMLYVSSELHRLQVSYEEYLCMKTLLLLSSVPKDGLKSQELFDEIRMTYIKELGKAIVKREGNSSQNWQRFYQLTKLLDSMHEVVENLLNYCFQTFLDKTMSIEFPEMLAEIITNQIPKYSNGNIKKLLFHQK
Cytochrome P450 3A4 (Homo sapiens), sequence (P08684 whole entry, looked up): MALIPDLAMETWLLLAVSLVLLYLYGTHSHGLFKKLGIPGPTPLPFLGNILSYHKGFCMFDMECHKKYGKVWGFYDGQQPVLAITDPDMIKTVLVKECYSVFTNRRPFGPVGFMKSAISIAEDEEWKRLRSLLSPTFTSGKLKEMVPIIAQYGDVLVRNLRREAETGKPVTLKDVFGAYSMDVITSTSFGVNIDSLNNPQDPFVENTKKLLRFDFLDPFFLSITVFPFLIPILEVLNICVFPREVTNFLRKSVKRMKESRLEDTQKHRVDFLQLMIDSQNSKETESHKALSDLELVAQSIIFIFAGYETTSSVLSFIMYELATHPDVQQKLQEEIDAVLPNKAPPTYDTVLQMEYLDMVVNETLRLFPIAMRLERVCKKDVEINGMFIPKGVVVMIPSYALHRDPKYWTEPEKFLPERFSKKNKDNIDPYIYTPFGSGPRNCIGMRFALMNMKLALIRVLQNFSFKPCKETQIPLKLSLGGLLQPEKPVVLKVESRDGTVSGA
3',5'-cyclic-AMP phosphodiesterase 4B (Homo sapiens), sequence (Q07343 whole entry, looked up): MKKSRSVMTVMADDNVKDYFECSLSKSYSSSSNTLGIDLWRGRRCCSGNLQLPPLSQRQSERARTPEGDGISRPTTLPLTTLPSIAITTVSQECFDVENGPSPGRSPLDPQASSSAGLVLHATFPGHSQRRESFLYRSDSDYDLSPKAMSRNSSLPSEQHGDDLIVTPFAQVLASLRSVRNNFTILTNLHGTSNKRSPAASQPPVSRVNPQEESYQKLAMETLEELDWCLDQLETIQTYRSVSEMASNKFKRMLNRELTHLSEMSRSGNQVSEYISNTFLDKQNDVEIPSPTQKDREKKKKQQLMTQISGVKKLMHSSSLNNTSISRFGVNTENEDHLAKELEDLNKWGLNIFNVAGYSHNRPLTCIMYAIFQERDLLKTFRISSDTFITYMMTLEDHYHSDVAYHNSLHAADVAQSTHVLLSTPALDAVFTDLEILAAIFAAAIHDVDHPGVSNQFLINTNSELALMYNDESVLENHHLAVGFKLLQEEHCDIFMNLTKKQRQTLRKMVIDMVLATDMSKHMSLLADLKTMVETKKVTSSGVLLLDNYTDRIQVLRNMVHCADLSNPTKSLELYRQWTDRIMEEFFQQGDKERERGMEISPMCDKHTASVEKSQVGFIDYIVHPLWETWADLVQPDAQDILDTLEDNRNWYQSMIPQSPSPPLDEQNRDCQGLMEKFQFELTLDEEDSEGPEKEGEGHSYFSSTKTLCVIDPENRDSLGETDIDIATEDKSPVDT
Cytochrome P450 1A2 (Homo sapiens), sequence (P05177 whole entry, looked up): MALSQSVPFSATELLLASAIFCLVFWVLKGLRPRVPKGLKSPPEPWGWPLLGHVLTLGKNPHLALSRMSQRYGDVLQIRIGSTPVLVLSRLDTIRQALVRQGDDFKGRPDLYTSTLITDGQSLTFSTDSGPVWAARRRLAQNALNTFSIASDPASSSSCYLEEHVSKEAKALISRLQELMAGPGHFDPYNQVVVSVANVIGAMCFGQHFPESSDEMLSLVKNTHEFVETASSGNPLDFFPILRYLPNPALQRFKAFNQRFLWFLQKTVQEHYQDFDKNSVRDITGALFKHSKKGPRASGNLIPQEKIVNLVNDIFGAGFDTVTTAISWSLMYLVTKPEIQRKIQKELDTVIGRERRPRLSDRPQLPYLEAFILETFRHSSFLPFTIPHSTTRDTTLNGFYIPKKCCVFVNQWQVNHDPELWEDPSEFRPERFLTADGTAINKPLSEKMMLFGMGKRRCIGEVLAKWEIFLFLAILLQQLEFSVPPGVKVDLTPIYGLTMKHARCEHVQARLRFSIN
Muscarinic acetylcholine receptor M1 (Rattus norvegicus), sequence (P08482 whole entry, looked up): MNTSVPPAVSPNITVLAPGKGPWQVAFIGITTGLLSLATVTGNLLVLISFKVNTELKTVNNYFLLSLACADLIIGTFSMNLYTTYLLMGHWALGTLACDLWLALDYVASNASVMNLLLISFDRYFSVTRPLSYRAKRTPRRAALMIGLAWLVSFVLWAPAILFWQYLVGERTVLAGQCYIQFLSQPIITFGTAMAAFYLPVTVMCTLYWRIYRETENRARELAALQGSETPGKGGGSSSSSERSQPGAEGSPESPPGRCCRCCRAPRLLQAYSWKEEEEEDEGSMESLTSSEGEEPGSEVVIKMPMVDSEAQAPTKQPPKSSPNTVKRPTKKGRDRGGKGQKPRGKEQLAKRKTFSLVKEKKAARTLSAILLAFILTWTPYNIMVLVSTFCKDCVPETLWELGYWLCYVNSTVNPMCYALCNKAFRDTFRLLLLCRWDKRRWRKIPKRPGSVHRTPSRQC
Cytochrome P450 2C19 (Homo sapiens), sequence (P33261 whole entry, looked up): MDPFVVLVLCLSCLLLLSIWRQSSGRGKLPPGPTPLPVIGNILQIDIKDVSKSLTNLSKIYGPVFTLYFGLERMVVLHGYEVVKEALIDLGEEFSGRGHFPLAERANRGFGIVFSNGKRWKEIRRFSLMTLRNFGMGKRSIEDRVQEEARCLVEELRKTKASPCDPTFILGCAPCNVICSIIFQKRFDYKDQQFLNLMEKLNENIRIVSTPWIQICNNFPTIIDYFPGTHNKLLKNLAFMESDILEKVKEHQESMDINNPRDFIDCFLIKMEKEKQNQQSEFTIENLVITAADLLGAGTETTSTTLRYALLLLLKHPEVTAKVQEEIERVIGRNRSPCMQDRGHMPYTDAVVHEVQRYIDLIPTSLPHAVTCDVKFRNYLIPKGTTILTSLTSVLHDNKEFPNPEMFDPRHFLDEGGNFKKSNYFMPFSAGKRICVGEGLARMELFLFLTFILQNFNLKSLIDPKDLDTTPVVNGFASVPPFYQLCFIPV
Pyruvate kinase (Leishmania mexicana), sequence (Q27686 2-499 E452W): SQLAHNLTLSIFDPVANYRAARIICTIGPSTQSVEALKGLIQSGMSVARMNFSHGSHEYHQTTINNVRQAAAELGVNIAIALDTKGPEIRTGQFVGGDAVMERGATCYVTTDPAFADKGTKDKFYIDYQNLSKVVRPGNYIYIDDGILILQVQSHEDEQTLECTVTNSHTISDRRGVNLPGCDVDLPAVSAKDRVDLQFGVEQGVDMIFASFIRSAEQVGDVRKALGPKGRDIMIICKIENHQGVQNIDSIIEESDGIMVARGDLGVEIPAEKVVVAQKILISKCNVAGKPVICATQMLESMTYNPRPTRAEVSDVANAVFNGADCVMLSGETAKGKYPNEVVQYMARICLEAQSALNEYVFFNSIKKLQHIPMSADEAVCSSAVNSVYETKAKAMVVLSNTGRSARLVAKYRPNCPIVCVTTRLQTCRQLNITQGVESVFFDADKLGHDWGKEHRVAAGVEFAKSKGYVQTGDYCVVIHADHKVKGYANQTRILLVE
Alpha-galactosidase A (Homo sapiens), sequence (P06280 whole entry, looked up): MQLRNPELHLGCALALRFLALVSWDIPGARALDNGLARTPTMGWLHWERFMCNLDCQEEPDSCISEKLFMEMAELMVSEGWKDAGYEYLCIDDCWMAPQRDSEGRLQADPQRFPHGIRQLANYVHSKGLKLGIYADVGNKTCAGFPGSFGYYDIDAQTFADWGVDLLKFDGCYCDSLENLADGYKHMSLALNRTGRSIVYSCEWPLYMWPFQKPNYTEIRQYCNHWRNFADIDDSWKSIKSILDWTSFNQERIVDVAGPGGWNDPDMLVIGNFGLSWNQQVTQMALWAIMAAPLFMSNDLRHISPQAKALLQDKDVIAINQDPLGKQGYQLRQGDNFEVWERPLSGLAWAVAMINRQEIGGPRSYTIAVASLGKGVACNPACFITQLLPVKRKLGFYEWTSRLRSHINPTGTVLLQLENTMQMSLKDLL

On to `CNc1cc2c(Nc3cccc(Br)c3)ncnc2cn1`, for which the Potency result in [1] and in [9] was “inactive” in each case. For the same compound, the Potency in [2] is 35.5 µM (active); in assay [3], 2 µM (active); in assay [4], 14.6 µM (active); in [6], 30.4 µM (active). The activity in [5] was -38.7%; in [7], -23.8%; in assay [8] it was -74.4%.

For the compound `C=C[C@H]1CN2CCC1C[C@@H]2C(O)c1ccnc2ccc(OC)cc12` (some centres undefined), the Potency entry in assay [1], in assay [2] and in assay [10] was “inactive” throughout. Further, the Potency in assay [3] was 39.8 µM (active) and inactive.

With `CSc1ccc2c(c1)[C@H](N1CCN(C)CC1)Cc1ccccc1S2`, the activity change, negative = inhibition in assay [11] (at 17.2 µM (top of the series)) was 22.7% (inactive); in assay [11] (at 38 µM (top of the series)), 16% (inactive); in assay [27] (at 25.7 µM (top of the series)), -1.54% (inactive). Also, the Potency in [12] was 31.6 µM (active); in assay [14], > 46 µM (inactive) and > 20.6 µM (inactive); in assay [19], 3.98 µM (active) and 1.58 µM (active) and 316 nM (active); in [20], 7.94 µM (active); in [21], 10 µM (active); in assay [22] it was 2.24 µM (active). In addition, the Potency in assay [23] was 5.62 µM (active); in assay [3], 7.94 µM (active). The activity, negative = inhibition was -9.5% (inactive) in [13] (at 17.2 µM (top of the series)) and -17.1% (inactive) in [13] (at 38 µM (top of the series)). The Potency entry in assay [15], in assay [16], in assay [18], in assay [24], in assay [28] and in [29] was “inactive” throughout. Further, the Potency entry in [1] and in assay [2] was “inactive” each time. In addition, the outcome in assay [17], in assay [25] and in assay [26] was “inactive” throughout. The max response in assay [27] (measured here: cell count channel max response) is -9.42%; in assay [27] (measured here: lipid channel max response) it was -12.6%.

The values are drawn from PubChem BioAssay (NCATS).
